# Source: PubChem BioAssay (National Center for Advancing Translational Sciences (NCATS))
# In the library only some 6.9% were active in any assay of this set; here they are far more common.
# SW480 rerep: A quantitative high throughput screen for small molecules that induce DNA re-replication in SW480 colon adenocarcinoma cells. SW480 DNA re-replication, Hoechst DNA content imaging, 48 h. Potency, µM (doses to about 46.1 µM), for inactives: at the highest dose re-replication activation, usual class: activators. hit rate 1.8% among 340,000. AID 624297, 2012; further: potency means the concentration at half of the fitted maximal effect; % of control where 0% means no effect; nearly all actives have a fitted effect of over 55% in size
#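 Per well, 250 cells were exposed to pinned compound for 48 hr. Nuclear DNA was visualised with Hoechst (40 min, 37 C) and total object intensity recorded by fluorescence scanning.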
# Giardia kill: Small Molecules that selectively kill Giardia lamblia: qHTS | activity change, % at 7.66 µM, hits read low | AID 540267, 2011 | hit rate 0.15% among 340,000 | Giardia lamblia trophozoite viability; in the data active means activity change below about -80%; inconclusive means between about -30% and that limit;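 further: parasites exposed to compound for two days anaerobically before the ATP read; on the % scale 0 is the no-effect control and ±100 the full control effect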
#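 Giardia lamblia trophozoites (100 cells/well) were incubated with compounds for 48 h at 37 deg C under anaerobic conditions. Viability was read as ATP content by one-step luminescence after 15-30 min at room temperature.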
# ASM inhibitor: Inhibitors of Secretory Acid Sphingomyelinase (S-ASM): qHTS. Sphingomyelin phosphodiesterase (Homo sapiens), P17405. placental ASM, HMU-PC fluorogenic substrate, 60 min. Potency, µM (series often up to 57.5 µM), for inactives: at the top dose activity change, negative = inhibition, actives largely listed as inhibitors. hit rate 0.006% among 340,000. AID 504937, 2011; further: potency means the concentration at half of the fitted maximal effect
# Target sequence (P17405 47-631 limits assumed): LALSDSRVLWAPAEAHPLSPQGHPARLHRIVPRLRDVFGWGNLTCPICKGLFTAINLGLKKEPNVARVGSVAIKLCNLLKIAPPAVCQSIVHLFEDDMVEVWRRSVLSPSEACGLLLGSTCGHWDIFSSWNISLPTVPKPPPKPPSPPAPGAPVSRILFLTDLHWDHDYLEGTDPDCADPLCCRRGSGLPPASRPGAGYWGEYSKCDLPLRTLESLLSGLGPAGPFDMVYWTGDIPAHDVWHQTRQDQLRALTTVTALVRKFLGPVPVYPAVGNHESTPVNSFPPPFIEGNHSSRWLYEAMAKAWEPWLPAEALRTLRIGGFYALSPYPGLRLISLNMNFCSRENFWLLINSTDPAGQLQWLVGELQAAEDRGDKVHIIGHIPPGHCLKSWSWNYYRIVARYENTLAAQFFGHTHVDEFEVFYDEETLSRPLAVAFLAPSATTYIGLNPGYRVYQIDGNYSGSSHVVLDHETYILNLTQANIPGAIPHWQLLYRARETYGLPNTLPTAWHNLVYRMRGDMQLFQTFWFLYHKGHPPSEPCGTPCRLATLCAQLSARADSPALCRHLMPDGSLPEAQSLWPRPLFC
#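 HMU-PC0 cleavage (9 uM final) by human placental ASM, 60 min at 37 °C following 10 min compound exposure at RT; stopped at pH 10, fluorescence Ex 386/Em 447 nm.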
# MCF10A rereplic: A quantitative high throughput screen for small molecules that induce DNA re-replication in MCF 10a normal breast cells; MCF 10A DNA re-replication, Hoechst nuclear intensity, 48 h; Potency, µM (titrated, usually from 46.1 µM), for the others: top-dose activity, positive = re-replication, usual class: activators; hit rate 2.9% among 350,000; further: potency means the concentration at half of the fitted maximal effect; % of control where 0% means no effect; nearly all actives have a fitted effect of over 50% in size
# KB-3-1 tox: qHTS assay for MDR1-selective chemotherapeutics: Primary screen using the parental adenocarcinoma cell KB-3-1 | KB-3-1 viability, CellTiter-Glo ATP luminescence, 72 h | Potency, µM (highest dose often 46.1 µM), most hits filed as cytotoxic | hit rate 1.4% among 400,000 | AID 1347075, 2019; further: potency means the concentration at half of the fitted maximal effect; on the % scale 0 is the no-effect control and ±100 the full control effect; nearly all actives have a fitted effect of over 60% in size
#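 Cytotoxicity measured as CellTiter-Glo luminescence after 72 h at 37 C. Compound titrations were pinned onto drug-naive KB-3-1 parental adenocarcinoma cells grown in DMEM with 10% FBS, and normalized data fitted to concentration-response curves.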
# KB-V1 MDR tox: qHTS assay for MDR1-selective chemotherapeutics: Primary screen using the drug-selected MDR subline cells KB-V1; Potency, µM (titrated, usually from 46.1 µM), usual class: cytotoxic; hit rate 3.4% among 400,000; KB-V1 MDR cells viability, CellTiter-Glo, 72 h; further: potency means the concentration at half of the fitted maximal effect; on the % scale 0 is the no-effect control and ±100 the full control effect; nearly all actives have a fitted effect of over 60% in size
#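 In this primary screen, KB-V1 cells overexpressing P-gp are incubated with library compounds (lowest to highest concentration) for 72 h at 37 degrees C before a luminescent ATP viability read.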
# * hit, by the source's call; i = inactive; ? = inconclusive; · = not tested or not shown; [ ] = remark or other dose. Unless noted, the call rests on the fitted dose curve; in most records, active means well fitted curve in the direction sought with a large enough effect; inconclusive means small, poorly fitted or top-dose-only effect, or another doubt; inactive means no such curve, though single readings can be large; an effect the other way counts as inactive or inconclusive.
SMILES,SW480 rerep,Giardia kill,ASM inhibitor,MCF10A rereplic,KB-3-1 tox,KB-V1 MDR tox
CCCn1c(C(=O)OC)cc2c1ccn2-c1ccc(F)cc1,8%,-1,-6%,23µM*,i,i
CCOC(=O)c1c(C)c(C(=O)NCc2ccccn2)c(C)n1CC,?,10,4%,18%,i,16µM*
CC(/C=N/n1c(-c2ccccn2)n[nH]c1=S)=C\c1ccccc1,-3%,5,-3%,8%,?,i
CC(=O)c1ccc(N2CCN(c3ncc(C(F)(F)F)cc3Cl)CC2)cc1,2%,-5,-20%,5%,i,i
CCOc1ccc(-c2c(C)nn3c(C)c(C(=O)Nc4cc(C)cc(C)c4)cnc23)cc1OCC,·,·,·,·,i,i
COc1cc(C(=O)Nc2nc(C)c(Cc3ccc4c(c3)OCO4)s2)cc(OC)c1OC,5.8µM*,8,4%,2.6µM*,i,1.5µM*
Cc1ccc(N2C(=O)C3C4C=CC(CNC(=S)N5CCN(c6cccc(C)c6)C(C)C5)(O4)C3C2=O)cc1 (configuration not stated),10µM*,15,-2%,21µM*,?,?
Fc1ccc(F)c(C2=NNC(=Nc3ccccc3F)SC2)c1,?,7,-2%,21µM*,?,?
CCCCCCN1C[C@H](O)[C@@H](n2cc(-c3ccc(F)cc3)nn2)C[C@@H]1c1ccc(Cl)cc1,·,·,·,·,18µM*,?
COc1ccc(C(=O)Nc2cccc(OC)c2)cc1,-16%,?,-2%,-7%,?,i
CCOc1ccc(C(=O)Nc2c(C(=O)Nc3ccccc3F)oc3ccccc23)cc1OCC,·,·,·,·,i,i
Cc1cc(C)c(S(=O)(=O)N2CCCCC2CCNC(=O)C(=O)NCc2cccnc2)c(C)c1 (configuration not stated),-6%,9,0%,5%,i,8.2µM*
CC1=C(C(=O)Nc2cccnc2)C(c2cccc(Br)c2)n2nc(SCc3ccccc3)nc2N1 (configuration not stated),·,·,·,·,i,i
CCOC(=O)c1c(N/N=C/c2cccnc2)n[nH]c1C,?,29,1%,?,9.2µM*,5.8µM*
Cc1ccc(C(=O)CSc2nnc(-c3cccnc3)n2N)cc1,?,14,4%,?,?,7.3µM*
COc1cccc(N=c2oc3ccccc3cc2-c2nc3ccccc3[nH]2)c1,19%,?,9%,11%,i,18µM*
CN1CCN(C2Cc3ccccc3Sc3ccc(Cl)cc32)CC1 (configuration not stated),·,?,-9%,?,i,?
Cc1ccccc1CNC(=O)Cn1ccc2cc(S(=O)(=O)N3CCCCC3)ccc21,·,·,·,·,i,i
COc1ccccc1OCCCCn1ncc2ccc(OC)c(OC)c2c1=O,2%,10,0%,-13%,i,i
Fc1ccccc1COc1cccc(/C=N/n2cnnc2)c1,-3%,-30,-10%,4%,i,13µM*
COc1cccc(C2CC(=O)Nc3c2c(=O)[nH]c2nc4ccccc4n32)c1 (configuration not stated),·,·,·,·,i,i
O=C(N/N=C/c1ccc(N2CCOCC2)o1)c1ccccc1[N+](=O)[O-],20%,6,3%,?,i,i
Cc1ccc([C@H]2C[C@@H](n3cc(C4CC4)nn3)[C@H](O)CN2CC2CCCCC2)cc1,·,·,·,·,21µM*,?
CCOc1ccccc1/C=C/c1nc2ccccc2[nH]c1=O,23µM*,-12,433%,?,i,i
Cc1ccc(Cn2c(C(=O)Nc3cccc(Cl)c3)cc3sccc32)cc1,·,·,·,·,i,?
SMILES,SW480 rerep,Giardia kill,ASM inhibitor,MCF10A rereplic,KB-3-1 tox,KB-V1 MDR tox
COc1ccccc1-c1csc(C(O)(c2ccccc2)C(F)(F)F)n1 (configuration not stated),·,·,·,·,i,i
COc1ccc(CCNC(=O)C(=O)NCc2ccccc2)cc1OC,18µM*,-9,-9%,?,21µM*,?
CN(C)c1ccc(-c2nn3c(-c4cc(-c5ccccc5)n[nH]4)nnc3s2)cc1,·,7,·,·,?,i
CCCOc1ccccc1/C=C1\SC(N2CCCCC2)=NC1=O,9%,5,6%,?,7.3µM*,i
CCO[C@H]1OC(C(=O)NC2CC2)=C[C@@H](c2ccccc2)[C@@H]1CCCO,?,-2,6%,23µM*,i,i
O=C(CSc1nc(-c2ccc(F)cc2)[nH]c1-c1ccccc1)NCC1CCCO1 (configuration not stated),·,·,·,·,i,i
CC(C)Cn1c(=O)c2c(nc3n2CCCN3CCc2ccccc2)n(C)c1=O,1%,11,-13%,11%,i,10µM*
O=C(CN1CCN(S(=O)(=O)c2ccc(Br)cc2)CC1)N/N=C/c1ccc(Br)s1,3%,17,-3%,-7%,i,21µM*
Cc1ccccc1OCCC(=O)N1CCN(S(=O)(=O)c2ccc(F)cc2)CC1,16%,-16,-2%,5%,·,·
COc1ccc(S(=O)(=O)N2CCN(CCc3ccccc3)CC2)cc1,?,1,-1%,-5%,?,?
Cc1ccc(CCNC(=O)c2cc3sccc3n2Cc2ccc(C)cc2)cc1,·,·,·,·,i,i
O=C(Nc1nc2ccccc2s1)c1cnccn1,15µM*,-13,0%,3.3µM*,i,i
Oc1ccc(/C=N/Nc2ccnc3cc(Cl)ccc23)cc1O,16µM*,-12,152%,23%,i,i
CCCOc1ccc(C2C(=O)N(C3CCCCC3)CC(=O)N2C2CCCCC2)cc1OC (configuration not stated),·,·,·,·,i,i
Cn1c2ccccc2c2cc([N+](=O)[O-])ccc21,-7%,-27,-13%,3%,i,?
O=C(COC(=O)CNC(=O)C1CCCCC1)Nc1ccccc1,-1%,11,-2%,4%,i,i
